Screening results: PubChem, National Center for Advancing Translational Sciences (NCATS)
A selection: hits, their analogues and other compounds. The true share with any hit is near 2.4%.
D2 PAM-1 = positively modulates the human D2 dopamine receptor allosterically; HEK293 T-REx D2, calcium flux, EC20 dopamine potentiation; potentiation, % at 10 µM; 0.34% of 340,000 active; P14416;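 active means potentiation over 3 SD above the plate norm, cut at about 30% in these data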; further: 0% is about no effect
Target sequence (P14416 whole entry, looked up): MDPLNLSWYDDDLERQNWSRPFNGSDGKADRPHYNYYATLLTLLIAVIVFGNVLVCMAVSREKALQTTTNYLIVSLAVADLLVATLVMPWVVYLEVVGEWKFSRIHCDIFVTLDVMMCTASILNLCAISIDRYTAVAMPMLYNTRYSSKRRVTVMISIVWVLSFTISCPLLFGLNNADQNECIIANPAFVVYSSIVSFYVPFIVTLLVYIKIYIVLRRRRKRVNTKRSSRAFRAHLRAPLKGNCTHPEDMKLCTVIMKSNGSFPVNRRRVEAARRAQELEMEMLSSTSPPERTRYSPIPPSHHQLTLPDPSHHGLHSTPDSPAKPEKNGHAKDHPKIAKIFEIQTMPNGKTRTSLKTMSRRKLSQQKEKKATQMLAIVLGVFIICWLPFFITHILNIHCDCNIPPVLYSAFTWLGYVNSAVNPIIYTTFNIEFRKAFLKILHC
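Calcium flux readout, no-wash dye, 1 read/s. Inducible HEK293 Trex D2 line, overnight 30 C. Compound alone 180 s (agonist flags), then EC20 dopamine, another 180 s to score potentiation.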
D2 ag-1 = agonists of human D2 dopamine receptor; HEK293 T-REx D2 cells, calcium flux agonist mode; AID 485358; activation, % at 2 µM; 0.53% of 340,000 active; P14416;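 active means activation over 3 SD above normal in the single-dose calcium agonist read, cut at about 30% in these data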; further: 0% is about no effect
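Calcium-flux readout, 1 cycle/sec over 180 s following compound pin transfer, in inducible HEK293 Trex D2 cells (force-coupled); dopamine controls included. Positive calcium responses during this window marked compounds as potential agonists.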
D2 PAM-2 = positive allosteric modulators of human D2 dopamine receptor; DiscoveRx D2 beta-arrestin cells, luminescence, 90 min; 100% = 57 uM dopamine signal; potentiation, % (test concentration not listed); 0.23% of 360,000 active; in the data active means potentiation above about 50%; inconclusive means mostly about 30% to 49%
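PathHunter D2 cells, attached overnight at 37 deg C, received compound in DMSO plus dopamine at EC20 (50 nM final) for 90 min at 37 deg C. Beta-arrestin recruitment was read as luminescence after 1 h with detection reagent at ambient temperature.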
D2 ag-2 = agonists of human D2 dopamine receptor (beta-arrestin) | P14416 | DiscoveRx PathHunter D2 beta-arrestin, luminescence, 90 min; 100% = 57 uM dopamine signal | activation, % (no concentration beside the values) | 0.084% of 360,000 active; in the data active means activation above about 40%; inconclusive means between about 15% and that limit
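DiscoveRx PathHunter D2 beta-arrestin cells (2,100/well) attached overnight, then compound-stimulated 90 min at 37 C in HBSS/10 mM HEPES/0.1% Tween-20 buffer; beta-galactosidase complementation read by luminescence after 1 h at ambient temperature. Dopamine 57 uM final (EC100) as control.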
D2 antag = antagonists of human D2 dopamine receptor; inhibition, % at 10 µM; HEK293 TREx D2 cells, calcium flux, dopamine EC80; P14416; 2% of 340,000 active; in the data active means inhibition above about 30%; inactive means below that, where a call was filed; further: 0% is about no effect
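Inhibition of EC80 dopamine-driven calcium flux, recorded kinetically, defines activity here; cells are a tetracycline-induced HEK293 T-REx line expressing force-coupled D2.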
The depositor's hits bear a star; u = inconclusive; x = not tested or not shown.

SMILES	D2 PAM-1	D2 ag-1	D2 PAM-2	D2 ag-2	D2 antag
O=C(C1CC1)N1CCc2cc(Br)cc(S(=O)(=O)N3CCN(c4ccccc4)CC3)c21	-2	1	x	x	x
S=c1[nH]c(-c2ccccc2)cn1/N=C/c1cccc2ccccc12	-14	0	-30	-16	33*
COC(=O)c1cc2sc(C)cc2n1Cc1cccc(OC)c1	-5	1	x	x	x
CCN1C(=O)CSc2ccc(C(=O)NCCCN3CCOCC3)cc21	-7	35*	-10	-2	-1
COc1cc2c(cc1OC)C(=O)C(c1ccc3c(c1)OCO3)CC2 (stereo not given)	x	x	-3	-3	x
O=c1cc(-c2ccc([N+](=O)[O-])cc2)nc2cc(-c3ccc(Cl)cc3)[nH]n12	-14	-1	x	x	35*
O=C(c1ccsc1)N1CCCC(N2CCN(c3ccccc3F)CC2)C1 (stereo not given)	-11	12	-31	1	0
CN(C(=O)CSc1nc2ccccc2n1CC(=O)N(C)C1CCCCC1)c1ccccc1	3	-1	x	x	x
COCCCN1C(=O)c2ccc(C(=O)Nc3cccc(OC)c3)cc2C1=O	0	0	-2	-1	13
O=C(NCCc1ccc(Cl)cc1)C1CCN(c2cnccn2)CC1	-3	-1	2	1	0
Cc1cc(-c2ccccc2)nc2cc(C(=O)Nc3cc(C(F)(F)F)ccc3Cl)nn12	-5	1	x	x	x
COc1ccc(C(=O)NCCC2=CCCCC2)cc1OC	-21	0	-18	-2	35*
CC(=O)NNC(=O)CN1C(=O)/C(=C/c2ccccc2)SC1=S	0	-4	0	7	74*
Cc1cccc(-n2ncc(C(=O)NCc3ccc4c(c3)OCO4)c2C2CCN(C(=O)OC(C)(C)C)CC2)c1	3	0	x	x	x
COC(=O)c1ccc(CNC(=O)C(C)N=C2NS(=O)(=O)c3ccccc32)cc1 (stereo not given)	-21	0	-38	-3	44*
COc1ccccc1Nc1nn2c(=O)c3ccc(C(=O)NCc4ccc(F)cc4)cc3nc2s1	2	1	x	x	x
COc1cc(NS(=O)(=O)c2ccc(C)cc2)c2ncccc2c1	54*	0	-32	-7	-22
Cc1cccc(CNC(=O)c2ccc3nc(-c4ccccc4)c(-c4ccccc4)nc3c2)c1	-4	x	x	x	x
COc1cc(-c2nc(-c3ccc(C)nc3OC)no2)cc(OC)c1OC	-8	1	x	x	2
CC1CCCCN1C(=O)NC12CC3CC(CC(C3)C1)C2 (stereo not given)	-1	0	2	3	34*
Nc1ccc(-c2c3ccc(=O)cc-3oc3cc(O)ccc23)cc1C(=O)O	-5	92*	-14	-10	-33
COc1cc(/C=N/NC(=O)c2c(-c3ccccc3)noc2C)cc(OC)c1OC	-21	-2	8	7	56*
Cc1cccc(-c2noc(-c3ccc(NCc4ccccc4)c([N+](=O)[O-])c3)n2)c1	4	-1	x	x	x
Cc1ccc(/C=N\NC(=O)CCc2n[nH]c(=O)[nH]c2=O)o1	50*	0	-5	8	9
COc1ccc(Cc2nnc(NC(=O)c3cccs3)s2)cc1OC	40*	1	-3	1	-4
SMILES	D2 PAM-1	D2 ag-1	D2 PAM-2	D2 ag-2	D2 antag
CCOc1ccc(NC(=O)c2cc(=O)c3ccc(C)c(C)c3o2)cc1	-12	x	x	x	x
O=C(COC(=O)c1ccc(F)cc1F)NCCNC(=O)COC(=O)c1ccc(F)cc1F	0	0	-9	-2	0
CCCOc1ccc(C(=O)NC2CCSc3ccccc32)cc1 (stereo not given)	6	-1	-4	1	36*
Brc1ccccc1-c1nnc(COc2ncnc3ccccc23)o1	-13	1	-5	-2	-7
CCN1CCN(CC(O)COCc2ccccc2)CC1 (stereo not given)	2	1	-7	-2	-5
COc1cc(/C=C2\SC(=N)N(c3ccc(F)cc3)C2=O)ccc1O	-23	2	-20	1	56*
Cc1ccc(CSc2nc3cccnc3n2Cc2ccc(C(=O)NC3CCCCC3)cc2)cc1	-11	-1	x	x	x
O=S(=O)(/N=C(\c1ccccc1)N1CCOCC1)c1cccs1	-6	0	1	0	-5
COc1cc(NC(=O)Nc2nc(C(N)C3CCCCC3)cs2)cc(OC)c1OC (stereo not given)	x	x	u	109*	x
COCCn1c(CCC(=O)O)ccc1-c1cccs1	1	0	2	-4	0
Cc1sc(NC(=O)c2cccs2)c(C(=O)OC(C)C)c1C	-5	1	-2	-6	31*
Oc1ccc(CN2CCc3ccccc3C2)c2cccnc12	-27	-1	-30	-10	65*
O=C(C1CCN(S(=O)(=O)c2ccccc2)CC1)N1CCN(c2ccccc2F)CC1	10	-1	-3	-2	32*
Cc1ccccc1CNC(=O)c1cnc2sc(N3CCC(C)CC3)nn2c1=O	-1	-1	x	x	x
COc1ccc(-c2c(C)nn3c(N4CCN(c5cc(Cl)ccc5C)CC4)cc(C)nc23)cc1OC	x	0	x	x	x
O=C(Nc1nc2cc3c(cc2s1)OCCO3)c1ccc([N+](=O)[O-])o1	11	1	7	1	37*
Cc1ccc(Cl)c(OCCCCN(C)Cc2ccccc2)c1	-22	-1	-27	-4	45*
COc1ccc(/C=C2\SC(N)=NC2=O)cc1Br	-2	0	0	2	-8
CCOC(=O)c1cc(C)nc(SC)c1C#N	9	1	1	4	31*
Cc1ccc(NC(=O)CSc2nnc(-c3cnccn3)n2Cc2ccco2)cc1	-7	-4	-14	-2	32*
Cc1cc(C)cc(-c2nnc(SCC(=O)Nc3cc(C)on3)o2)c1	8	0	-11	0	36*
Cc1ccc(C(=O)NC(=S)Nc2ccc(Oc3ccc(Cl)cc3)cc2)cc1	37*	0	-4	-3	0
CCOc1ccc(OCCNC2CCCC2)cc1	-3	0	-5	-4	16
CC(C)c1ccc(-c2nnc3n(CCc4ccccc4)c(=O)c4ccccc4n23)cc1	7	1	x	x	x
CC(C)N(Cc1ccccc1)C(=O)CN1C(=O)c2ccccc2C1=O	-8	0	-3	-1	-3
SMILES	D2 PAM-1	D2 ag-1	D2 PAM-2	D2 ag-2	D2 antag
CC(=O)N(C(C)=O)N1C(=O)c2cccc3c(N4CCOCC4)ccc(c23)C1=O	3	9	-12	8	-3
Cc1ccc(NC(=O)Cn2cc3c(n2)CCCC3)cc1Cl	-10	0	x	x	x
CCOC(=O)c1cccc(Nc2ncnc3ccccc23)c1	34*	1	-7	1	14
Cc1cc2cc(CNC(=S)NCc3ccccc3)ccc2n1C	16	1	-3	2	45*
Cc1cc(C)c2sc(N3CCN(C(=O)C4CC4)CC3)nc2c1	-5	0	x	x	x
Cc1ccc(C)c(N2CCN(CCCNC(=O)c3cnn(-c4ccccc4Cl)c3C3CCN(C(=O)OC(C)(C)C)CC3)CC2)c1	-11	2	x	x	x
